# Assay results as given in the supplement of paper PMC13380429.
# Experiments:
# [1] = tested on: Vero E6 infected with SARS-CoV-2; experiment: morphology score (similarity to uninfected cells); higher = more like uninfected cells; conditions: 24 h
# [2] = tested on: Vero E6 infected with SARS-CoV-2; experiment: SARS-CoV-2 infection rate relative to infected DMSO; higher = more infection, active = 60 or less; conditions: 24 h
SMILES,morphology score [1],SARS-CoV-2 infection rate [2]
NC1=N[C@@]2(c3cc(NC(=O)c4ccc(F)cn4)ccc3F)COC[C@H]2CS1 (10 µM),0.00208,116% (inactive)
Nc1ncnc2c1c(-c1ccc(Cl)cc1)nn2-c1cccc(-c2cnnn2Cc2cccc(-c3ccccc3)c2)c1 (10 µM),-0.00803,104% (inactive)
Cc1ccc(NC2=CC(=O)c3sc(C)nc3C2=O)cc1 [ryuvidine] (0.833333 µM),0.165,104% (inactive)
CCCC(=O)N1CCCN(c2nc(N)c3cc(OC)c(OC)cc3n2)CC1 [bunazosin] (10 µM),0.0754,108% (inactive)
CC(C)c1ccc2oc3nc(N)c(C(=O)O)cc3c(=O)c2c1 [amlexanox] (10 µM),-0.183,111% (inactive)
CCCCc1nc2cc(/C=C/C(=O)NO)ccc2n1CCN(CC)CC (10 µM),-0.146,109% (inactive)
C[C@H](CCC(=O)NCCS(=O)(=O)O)[C@H]1CC[C@H]2[C@@H]3[C@@H](O)C[C@@H]4C[C@H](O)CC[C@]4(C)[C@H]3CC[C@]12C [ursodeoxycholyltaurine] (10 µM),0.0842,102% (inactive)
NCCC(O)(P(=O)(O)O)P(=O)(O)O [pamidronate] (10 µM),0.09,114% (inactive)
CCC(C)(CN(C)C)OC(=O)c1ccccc1 (stereo not given) [amyleine] (10 µM),-0.104,120% (inactive)
CC(C)(CO)c1cc2cc(NC(=O)C3(c4ccc5c(c4)OC(F)(F)O5)CC3)c(F)cc2n1C[C@@H](O)CO [tezacaftor] (10 µM),-0.0125,108% (inactive)
